Data published in PubChem BioAssay AID504847 (National Center for Advancing Translational Sciences (NCATS), 2011).
Several values for one entry are separate records, joined by “and”; a condition that tells them apart may be missing. Identical values can stand only once. The whole screen tested about 400,000 compounds, of which about 3,700 (0.93%) were called active. Inconclusive results (about 3%) are left out. The call rests on the fitted dose curve; in most records, active means well fitted inhibition curve with a large enough effect; inconclusive means small, poorly fitted or top-dose-only effect, or another doubt; inactive means no such curve, though single readings can be large or run the other way. Only a selection was taken, and actives are over-represented in it overall.

target: Vitamin D3 receptor (Homo sapiens) (UniProt P11473); assay: Inhibitors of the vitamin D receptor (VDR): qHTS; conditions: VDR-SRC2-3 peptide fluorescence polarization, 2 h; max response, negative = inhibition: hits give low values
Sequence (P11473 whole entry, looked up): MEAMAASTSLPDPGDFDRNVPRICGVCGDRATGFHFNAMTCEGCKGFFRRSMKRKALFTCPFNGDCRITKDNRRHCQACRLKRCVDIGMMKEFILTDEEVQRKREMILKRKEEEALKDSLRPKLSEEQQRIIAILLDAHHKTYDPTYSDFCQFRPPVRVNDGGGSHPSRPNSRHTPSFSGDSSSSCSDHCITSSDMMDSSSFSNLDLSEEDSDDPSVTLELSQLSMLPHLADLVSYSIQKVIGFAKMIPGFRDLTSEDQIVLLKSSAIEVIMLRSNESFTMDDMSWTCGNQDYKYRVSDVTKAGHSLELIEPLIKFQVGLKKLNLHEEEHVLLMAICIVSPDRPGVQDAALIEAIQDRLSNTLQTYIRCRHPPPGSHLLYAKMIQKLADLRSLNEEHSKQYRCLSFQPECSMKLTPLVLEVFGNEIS
In short: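 Fluorescence polarization assay measuring small-molecule disruption of VDR binding to the coregulator peptide SRC2-3. Compounds were pin-transferred (23 nl) into the reagent mix and incubated 2 h at room temperature before reading.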
On the % scale 0 is the no-effect control and ±100 the full control effect; potency means the concentration at half of the fitted maximal effect.

Max response, negative = inhibition, inactive:
O=C(c1csnn1)N1CCC[C@@]2(CCN(Cc3nccs3)C2)C1 1.05%
C[C@@H]1O[C@@H](OC[C@H]2O[C@@H](Oc3c(-c4cccc(O)c4O)oc4cc(O)cc(O)c4c3=O)[C@H](O)[C@@H](O)[C@@H]2O)[C@H](O)[C@H](O)[C@H]1O 2.29%
O=C(CN1CCC(O)(c2ccccc2)CC1)Nc1ccc2c(c1)OCCO2 0.904%
c1ccc(Cn2nnc3c(N4CCCCC4)ncnc32)cc1 7.87%
Cn1cccc1/C=C1\SC(=S)N(NC(=O)c2ccc(Cl)cc2)C1=O -22.2%
COc1ccc(CCN2C(=O)c3oc4cc(C)cc(C)c4c(=O)c3C2c2ccccc2F)cc1OC (stereo unspecified) 4.42%
CC(=O)c1cccc(NC(=O)c2cc(C)nn2-c2ccccc2)c1 -12.6%
CC(C)CC(=O)NC(=S)Nc1cc(C(=O)O)ccc1Cl -4.96%
O=C(/C=C/NNC(=O)c1cccc(Br)c1)c1ccccc1 0%
COCCNC(=O)CSc1c(C)cnc2c1c(=O)n(C)c(=O)n2C 8.06%
Cc1oc2ncnc(N3CCOCC3)c2c1C(=O)NCCc1ccccc1 9.03%
CCn1cc(C(=O)NCc2ccc(C)cc2)c(=O)c2cc(S(=O)(=O)N3CCc4ccccc4C3)ccc21 -10.3%
CCc1ccccc1NC(=O)c1sc2nc3c(cc2c1N)CN(Cc1ccccc1)CC3 -9.37%
Cc1ccccc1NC(=O)Cn1c(=O)n(CCc2ccccc2)c(=O)c2ccccc21 -10.9%
Cc1cccn2c(=O)c(C(=O)NC(C)c3ccccc3)cnc12 (stereo unspecified) -16%
O=c1[nH]c(SCc2cccc(F)c2)nc2ccccc12 -6.23%
O=C(Nc1ccc([N+](=O)[O-])cc1)OCCc1ccccn1 -15.4%
C/C(Nc1ccc2oc(=O)ccc2c1)=C1/C(=O)CC2[C@@H]1C2(C)C (stereo partly specified) -29.7%
O=C(NC1CC(=O)N(c2ccc(Cl)cc2)C1)C1CCCC1 (stereo unspecified) -5.32%
Cc1ccc(C2CCN(C(=O)c3cnn(-c4ccccc4Cl)c3C3CCN(C(=O)OC(C)(C)C)CC3)C2)cc1 (stereo unspecified) 14.7%
O=C(O)c1ccc(Nc2nc(-c3ccccc3)c3cc(Br)ccc3n2)cc1 -8.21%
COc1ccc2c(c1)c(N1CCCC1=O)c(C(=O)Nc1ccccc1C(F)(F)F)n2C 13.2%
COc1ccc(N=Nc2c(-c3ccc(OC)cc3)[nH]oc2=O)cc1 -12%
CCN(CCCNC(=O)c1cc2cc3cc(OC)ccc3nc2s1)c1ccccc1 -7.19%
Cc1oc(-c2ccccc2)nc1Cn1c(SCc2cccc(C(F)(F)F)c2)nc2cccnc21 2.78%
O=C(CN1CCSc2ccccc21)N1CCN(c2ccccc2)CC1 16.3%
CCOC(=O)c1cc2c(=O)n3ccccc3nc2n(CCCOC)c1=NC(=O)C(C)(C)Oc1ccc(Cl)cc1 -19.6%
Cc1cc(C(=O)NNS(=O)(=O)c2ccccc2C(F)(F)F)nn1C(C)(C)C 3.25%
CCOC(=O)c1c(S(=O)(=O)N2CCCC(C(=O)NCc3ccc(F)cc3)C2)c(C)n(CC)c1C (stereo unspecified) 12%
CCCCC/C=C\C/C=C\CCCCCCCCCC(N)=O -2.13%
Cc1ccc(-c2cc(-c3coc4ccccc4c3=O)c3c(n2)-c2cc(Cl)ccc2OC3)cc1 2.47%
Cc1ccc(N2CC(c3nnc(Cc4ccccc4Cl)o3)CC2=O)cc1 (stereo unspecified) 0.444%
Cc1ccc(C2C=C(c3ccc(Cl)cc3)Nc3nc(NC(=O)CCC(=O)O)nn32)cc1 (stereo unspecified) -1.64%
CCOc1cccc(C(=O)Nc2nnc(S(=O)(=O)N(C)c3ccc(C)cc3)s2)c1 -4.91%
CCCCCCC1(C)NC(c2ccc3c(c2)OCO3)=CC(c2ccccc2O)N1 (stereo unspecified) -18%
Cc1ccc(S(=O)(=O)N2CCN(C(=O)N3CCOCC3)CC2)c(C)c1 -13.6%
O=c1[nH]c(/C=C/c2cccc(Br)c2)nc2ccccc12 -10.9%
COc1ccc(CNC(=O)C2CCN(C(=O)c3ccco3)CC2)cc1 3.03%
O=C(Nc1ccc(Oc2ccccc2)cc1)C1CCN(S(=O)(=O)c2ccc(Cl)cc2)CC1 -4.34%
COc1ccc(OCCCn2c(C)nc3cc(C)c(C)cc32)cc1 10%
C=C1C(=CC=C2CCC[C@@]3(C)[C@@H]2CC[C@H]3[C@H](C)CCCC(C)C)C[C@@H](O)C[C@@H]1O 8.33%
Cc1ccc(-c2nc(SCc3ccc(Br)cc3)n3[nH]c(=O)cc3n2)cc1 16.1%
CC(CNC(=O)Cn1cnc2c(OCc3ccccc3)ncnc21)c1ccccc1 (stereo unspecified) -7.14%
CC(=O)c1cc(-c2ccccc2)[nH]c1N1CCCC1 0%
CC(=NNC(=O)c1ccc2nc[nH]c2c1)c1ccc(Br)cc1 -21.3%
CC(C)(C)c1ccc(C(=O)N2CCC(c3nc(-c4ccc(S(=O)(=O)N5CCCC5)cc4)no3)CC2)cc1 -2.01%
O=C(CSc1nnc(CNC(=O)c2ccccc2)n1-c1ccc(F)cc1)Nc1ccccc1F 2.71%
Cc1ccccc1-c1nc(CS(=O)(=O)CC(=O)Nc2cc(Cl)cc(Cl)c2)c(C)o1 13%
CCOc1cc(/C=C(\C#N)C(=O)Nc2ccccc2C)ccc1OCc1cc(=O)n2nc(CC)sc2n1 -13.9%
CCOc1ccc(-c2cc3nc(C4CCN(C(=O)OC(C)(C)C)CC4)c(C(=O)Nc4ccc(C(=O)OC)cc4)cn3n2)cc1 -12.8%
CC1CC(C)CN(c2oc(-c3ccc(OCc4ccc(Cl)cc4)cc3)nc2C#N)C1 (stereo unspecified) -6.19%
Cc1cccc(C)c1NC(=O)NC1=CCCN1C 8.2%
CC(C)=CCN1CCC2(CCc3ccccc32)CC1 10%
CCCCC(=O)NC(c1ccc(OC)c(OC)c1)c1ccc2cccnc2c1O (stereo unspecified) 6.08%
COc1ccc(NC(=O)Cn2c(=O)n(CCC(C)C)c(=O)c3cccnc32)cc1Cl 11.2%
O=C(O)c1ccccc1/C=N/Nc1ccc(S(=O)(=O)Nc2ccc(Cl)cc2)cc1[N+](=O)[O-] -16.1%
CCOCCCNC(=O)c1c(NC(=O)Cc2coc3ccc(C)cc23)sc2c1CCC2 8.22%
COc1cc(/C=C2\SC(=O)NC2=O)ccc1OCc1ccc(Cl)nc1 3.39%
Cc1cccc(N2CCN(C(=O)CCn3c(=O)c4cccn4c4cccnc43)CC2C)c1 (stereo unspecified) -1.09%
CC1(C)OC2CO[C@]3(COS(N)(=O)=O)OC(C)(C)OC3C2O1 (stereo partly specified) -14.1%
Cc1ccc(C)c(NC(=S)NCC(c2cccnc2)N2CCOCC2)c1 (stereo unspecified) -7.85%
Cc1cnc(CNc2nc(-c3cccnc3)nc3ccccc23)cn1 -20.5%
Cc1c(C(=O)Nc2cccc(Cl)c2)oc2ccc(S(=O)(=O)N3CCOCC3)cc12 -9.71%
Cc1cccc(NC(=O)CSc2nc(-c3ccco3)cc(C(F)(F)F)n2)c1C -20.2%
O=C(NCC1CC1)C1(C(F)(F)F)C/C(=C\CCO)CCCO1 (stereo unspecified) -6.83%
Cc1ccc(N2CCN(C(=O)c3cccs3)CC2)c(C)c1 7.64%
CO/N=C(\C(=O)N[C@@H]1C(=O)N2C(C(=O)O)=C(COC(C)=O)CS[C@H]12)c1csc(N)n1 (stereo in doubt) -16.4% and -7.75% and -25.8%
O=C(c1csnn1)N1CCC2(CC1)CN(c1ncccn1)C2 -1.15%
O=C(CSc1nnnn1C1CCCC1)N1CCCCC1 12.7%

Potency, active:
O=C1C=C(c2ccc(Cl)cc2)C(=O)N1Nc1ccccc1 22.4 µM
C[C@@H](NC(=O)OC(C)(C)C)c1nnc(S(=O)(=O)Cc2ccccc2)o1 28.2 µM
COc1ccccc1N1CCN(/N=C\C(Br)=C\c2ccccc2)CC1 44.7 µM
O=c1ccc2c(-c3ccccc3S(=O)(=O)O)c3ccc(O)c(O)c3oc-2c1O 35.5 µM
O=C(/C=C/Sc1ncn[nH]1)c1ccc(Cl)cc1 39.8 µM
O=C(Nc1ccccc1)c1nnsc1S(=O)(=O)c1ccc(Cl)cc1 25.1 µM
CCOC(=O)c1ccc(NC2=CC(c3ccc(OCC)cc3)N(c3ccc(C(=O)OCC)cc3)C2=O)cc1 (stereo unspecified) 28.2 µM
COc1ccc2c(c1)C(=C(C#N)C#N)C(=O)N2CCc1ccccc1 50.1 µM
O=C1C(Cl)=C(Oc2ccccc2)C(=O)c2ccccc21 7.08 µM
O=c1[nH]c2ccccc2n2c(-c3ccccc3)nnc12 12.6 µM
Cc1ccccc1C1=N/C(=C/c2cccnc2)C(=O)O1 70.8 µM
CCS(=O)(=O)c1cc([N+](=O)[O-])c(Sc2ccccc2N)s1 28.2 µM
Cn1c(=O)[nH]c(=O)c2c1[nH]c(=S)n2Cc1ccccc1 89.1 µM
CC(C)c1ccc(C2CC(=O)N3CN(C4CCCCC4)CSC3=C2C#N)cc1 (stereo unspecified) 14.1 µM
Cc1ccc(C(=O)N2CCCC2)c(F)c1F 44.7 µM
COc1ccc(Nc2nc(-c3cccnc3)nc3ccccc23)cn1 70.8 µM
CC(=O)N(C1=C(Cl)C(=O)c2ccccc2C1=O)c1ccc(C(=O)O)cc1 7.08 µM
